Among all 16,000 compounds or so, about 2,600 (16%) were called active. About 20% were inconclusive and are not listed. Calls come from the whole dose curve; as a rule, active = well fitted curve in the direction sought with a large enough effect; inconclusive = small, poorly fitted or top-dose-only effect, or effect the other way; inactive = no such curve, though single readings can be large or run the other way. A selection follows.
Molecular target: Cytochrome P450 2D6 (Homo sapiens) (UniProt P10635)
Test: Cytochrome panel assay with activity outcomes
Settings: recombinant CYP, pro-luciferin dealkylation, luminescence, p450-cyp2d6; series mostly up to 57.1 µM; activity, negative = inhibition: at the top concentration
% is set by controls: 0 for no effect and ±100 for the full control effect.

Chain of Cytochrome P450 2D6 (Homo sapiens) (P10635 whole entry, looked up): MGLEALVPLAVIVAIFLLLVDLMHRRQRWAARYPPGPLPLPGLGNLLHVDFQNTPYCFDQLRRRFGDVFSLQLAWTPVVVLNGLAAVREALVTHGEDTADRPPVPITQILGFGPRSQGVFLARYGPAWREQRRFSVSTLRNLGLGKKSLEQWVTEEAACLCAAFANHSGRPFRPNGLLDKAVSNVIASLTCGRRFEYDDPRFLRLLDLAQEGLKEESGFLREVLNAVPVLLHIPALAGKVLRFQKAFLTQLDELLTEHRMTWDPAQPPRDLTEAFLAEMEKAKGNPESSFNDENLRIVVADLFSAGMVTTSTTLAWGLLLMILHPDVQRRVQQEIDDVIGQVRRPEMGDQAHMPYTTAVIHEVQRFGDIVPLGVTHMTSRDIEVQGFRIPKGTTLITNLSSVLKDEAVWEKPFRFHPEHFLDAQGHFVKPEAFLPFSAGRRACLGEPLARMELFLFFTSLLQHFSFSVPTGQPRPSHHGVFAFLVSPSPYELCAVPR

Compound | activity, negative = inhibition | AC50
COc1cc(C(=O)NCC(c2cccnc2)N2CCN(C)CC2)cc(OC)c1OC (stereo unspecified) | 2.45% (inactive) | –
CCCC1CCC(c2ccc(C(N)=O)cc2)CC1 (stereo unspecified) | 22.9% (inactive) | –
CO[C@@H]1/C=C\CC(=O)N[C@@H](C)C(=O)OC[C@@H](OC)[C@H](C)/C=C\CC(=O)OC[C@H]1C | 10.8% [at 11.4 µM] (inactive) | –
Cc1c(Cl)cccc1NC(=O)CC1NCCNC1=O (stereo unspecified) | -1.15% (inactive) | –
COc1ccccc1CNc1nc(-c2cccc(C#N)c2)nc2ccccc12 | – | 10 µM (active)
Cn1nc(-c2ccccc2)c(C(=O)Nc2ccc(Cl)cc2)c1Cl | 18.7% (inactive) | –
c1ccc2cc(C3=NCCN3)ncc2c1 | -18.2% (inactive) | –
O=C(COc1ccc([N+](=O)[O-])cc1)NCc1ccccc1 | -28.4% (inactive) | –
Cc1cccc(CNc2nc(-c3ccc4c(c3)OCO4)nc3ccccc23)c1 | – | 20 µM (active)
COc1ncc2nc(-c3cccs3)c(=O)n(CCc3ccccc3)c2n1 | -3.39% (inactive) | –
O=C(NCc1cccnc1)c1sc2cc(Cl)ccc2c1Cl | -81.1% (inactive) | –
Cc1ccc(-c2nnc(-c3ccc(NC(=O)c4cccs4)cc3)o2)cc1 | 0.249% (inactive) | –
CN(C)c1ncc2nc(-c3cccs3)c(=O)n(-c3ccccc3)c2n1 | -11% (inactive) | –
O=C(O)c1cc(N=Nc2ccc([N+](=O)[O-])cc2)ccc1O | -8.54% [at 11.4 µM] (inactive) | –
CC(=O)OC[C@@H]1O[C@@H](O/N=C2/C[C@@H](O)[C@@H](O)[C@@H]3[C@H]4C(=O)N(c5ccc(F)cc5F)C(=O)[C@@H]4CC[C@H]23)[C@H](OC(C)=O)[C@H](OC(C)=O)[C@@H]1OC(C)=O | – | 3.16 µM (active)
C(=N\Nc1nc(Nc2ccccc2)nc(N2CCOCC2)n1)/c1c[nH]c2ccccc12 | -11.5% (inactive) | –

Compound | activity, negative = inhibition | AC50
CC1Cc2ccccc2N1C(=O)CSc1nnnn1C(C)C (stereo unspecified) | -0.323% (inactive) | –
CCCNC(=O)N1CCC(C(=O)c2ccc(F)cc2)CC1 | -24.1% (inactive) | –
Cc1cccc(NC(=S)N/N=C/c2ccc([N+](=O)[O-])s2)c1 | -9.95% (inactive) | –
O=C(O)c1ccccc1C(=O)Nc1cc2c(cc1Br)-c1ccccc1C2=O | 16.7% [at 11.4 µM] (inactive) | –
CCCOc1cccc(-c2cc(-c3n[nH]c(=S)n3CC)c3ccccc3n2)c1 | – | 6.31 µM (active)
CCOc1ccc(C(F)(F)F)cc1NC(C)=O | -26.1% (inactive) | –
Cc1cc2cc3c(C)cc(=O)oc3c(C)c2o1 | – | inactive
NCCCC(=O)O | -8.46% (inactive) | –
CCc1c(C)c(C#N)c2nc3ccccc3n2c1N1CCN(c2cc(C)ccn2)CC1 | -6.92% (inactive) | –
CCN(CC)C(=O)COc1ccc(S(=O)(=O)N2CCOCC2)cc1 | 22.3% (inactive) | –
CN(C)c1ccc(-c2nc(N(C)Cc3ccco3)c3ccccc3n2)cc1 | – | 12.6 µM (active)
NCCCCCCCCCCN | 4.93% (inactive) | –
O=C(O)[C@@H]1CCCN1Cc1ccc2c(c1)OCO2 | 7.95% [at 11.4 µM] (inactive) | –
O=C(NC1(C(F)(F)F)NC(=O)N(Cc2cccnc2)C1=O)c1ccccc1 (stereo unspecified) | -26% (inactive) | –
C=CCn1c(Cc2c[nH]c3ccccc23)nnc1SCC(=O)NCc1ccccc1 | – | 15.8 µM (active)

— PubChem BioAssay AID1851 (National Center for Advancing Translational Sciences (NCATS), 2009)
